The campaign covered roughly 310,000 compounds. About 14,000 (4.5%) showed an effect of 50% or more. The effect is printed as a negative number. The full list was thinned out, with strong results kept by preference.
target: human ether-à-go-go-related gene (hERG) potassium channel (human, UniProt Q12809); assay: primary screen, population patch clamp on CHO cells stably expressing hERG; higher = less effect of the substance
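Note: peak tail current of the secondary pulse compared with the same well before compound.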

human ether-à-go-go-related gene (hERG) potassium channel, sequence (Q12809 whole entry, looked up): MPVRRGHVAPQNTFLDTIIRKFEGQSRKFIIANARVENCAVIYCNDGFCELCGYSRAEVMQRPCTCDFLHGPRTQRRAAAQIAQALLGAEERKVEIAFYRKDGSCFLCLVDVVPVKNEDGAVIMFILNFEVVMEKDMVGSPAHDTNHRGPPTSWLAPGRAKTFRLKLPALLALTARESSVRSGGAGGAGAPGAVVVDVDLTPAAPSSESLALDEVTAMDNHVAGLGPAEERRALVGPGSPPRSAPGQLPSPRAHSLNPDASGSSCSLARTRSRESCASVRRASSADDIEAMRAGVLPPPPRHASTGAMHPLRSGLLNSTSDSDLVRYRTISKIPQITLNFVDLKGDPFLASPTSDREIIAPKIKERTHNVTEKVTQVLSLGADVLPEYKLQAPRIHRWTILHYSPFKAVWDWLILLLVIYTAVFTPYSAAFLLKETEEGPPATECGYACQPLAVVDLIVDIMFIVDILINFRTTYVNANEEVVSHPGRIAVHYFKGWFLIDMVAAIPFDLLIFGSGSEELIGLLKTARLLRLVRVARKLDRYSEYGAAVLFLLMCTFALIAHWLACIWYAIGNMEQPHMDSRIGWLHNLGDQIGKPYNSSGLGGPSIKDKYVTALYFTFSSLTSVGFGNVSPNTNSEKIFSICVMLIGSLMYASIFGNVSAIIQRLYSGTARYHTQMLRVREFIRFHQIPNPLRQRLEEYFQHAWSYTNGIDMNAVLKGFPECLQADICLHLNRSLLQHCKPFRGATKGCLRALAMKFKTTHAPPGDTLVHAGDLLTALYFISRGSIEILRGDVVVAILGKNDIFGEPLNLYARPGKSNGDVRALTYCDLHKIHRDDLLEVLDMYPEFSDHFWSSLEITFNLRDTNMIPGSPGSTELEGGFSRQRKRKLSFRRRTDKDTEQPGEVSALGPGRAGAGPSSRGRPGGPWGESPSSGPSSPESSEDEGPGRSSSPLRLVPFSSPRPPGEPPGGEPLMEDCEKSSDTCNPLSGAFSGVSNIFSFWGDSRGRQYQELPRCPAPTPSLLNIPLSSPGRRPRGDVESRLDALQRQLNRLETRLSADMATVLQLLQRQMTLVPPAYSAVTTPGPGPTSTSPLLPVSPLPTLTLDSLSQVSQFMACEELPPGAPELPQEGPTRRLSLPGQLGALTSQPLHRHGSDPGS

SMILES | hERG current change (%, negative = inhibition) at 10uM
COC(=O)Cc1ccc(O)c(N)c1 | 9.82%
Cc1cccc(C(=O)NCC(=O)N2CCN(S(=O)(=O)c3ccccc3)CC2)c1 | -10.8%
COc1cccc(CN2CCN(Cc3cc4ccccc4o3)CC2CCO)c1 (centres unmarked) | -10.7%
O=[N+]([O-])c1cc(C(F)(F)F)ccc1N1CCC(O)CC1 | 0.342%
COc1ccc(C(=O)NCC(=O)N2CCN(c3ccc(F)cc3)CC2)cc1 | -1.94%
Oc1ccc(-c2nc3ccccn3c2NCc2ccc3c(c2)OCO3)cc1 | -45.8%
CC(=O)c1c(O)cc(=O)oc1-c1ccc(C)cc1 | 16.7%
CC(C)N1CCN(Cc2nc(-c3ccccc3)cs2)CC1CCO (centres unmarked) | -47.7%
CN(C)C(CNC(=O)c1ccc(NS(=O)(=O)c2cccc([N+](=O)[O-])c2)cc1)c1ccco1 (centres unmarked) | 12.4%
COc1cccc(NC(=O)[C@H](NC(=O)[C@@H]2Cc3ccccc3CN2)c2ccccc2)c1 | -76.4%
COC(=O)C1=C[C@@H](C(=O)OC)[C@@H]2C3=C(C(=O)[C@]2(CC(C)C)NC(=O)c2ccccc2)[C@H](C)n2c(=O)n(-c4ccccc4)c(=O)n2[C@@H]3C1 | -8.87%
Cn1cc(CN2CCC(C(O)c3cccs3)CC2)c(-c2ccccc2F)n1 (centres unmarked) | -21.5%
Br.CCCn1c(=N)n(CC(=O)O)c2ccccc21 | -5.8%
Cc1cc(N2CCCC2)nc(-c2ccccc2O)n1 | -1.15%
O=C(O)CCC(=O)NNc1nc(-c2ccccc2)c2cc(Cl)ccc2n1 | 14.4%
CN(c1ccccc1)S(=O)(=O)c1ccc(C(=O)NCC(c2ccco2)N2CCCCC2)cc1 (centres unmarked) | -12.1%
O=C(O)COCc1nc2ccccc2s1 | -7.92%
COc1ccc(/C(O)=C2/C(=O)C(=O)N(CCN(C)C)C2c2ccc(C)cc2)cc1Cl (centres unmarked) | 5.16%
O=c1cccc2n1CC1CC2CN(c2ncnc3c2cnn3-c2ccc(Cl)cc2)C1 (centres unmarked) | -62.1%
CN(CCOc1ccccc1)C(=O)c1ccc(Cl)c(S(=O)(=O)N2CCCCC2)c1 | -67.4%
Cn1c(SCC(=O)N2CCCC2)nnc1-c1cccs1 | 4.73%

SMILES | hERG current change (%, negative = inhibition) at 10uM
CC(=O)N1CCN(c2ccccc2NC(=O)c2cccs2)CC1 | -43.8%
Cc1ccc(-c2cnn(-c3cccc(C(F)(F)F)c3)c2N)cc1 | -3.62%
CCOc1cccc(SCc2noc(C(=O)NCC3CCCO3)c2C(=O)O)c1 (centres unmarked) | 32.2%
O=C1CC2(CCN(C(=O)c3ccccc3F)CC2)Oc2ccccc21 | -73.2%
COC(=O)C1=C(C)N(Cc2ccccc2)C(=O)N[C@H]1c1ccc(Br)cc1 | -10.9%
CC(C)c1onc(C(=O)N2C(C)CCCC2C)c1[N+](=O)[O-] (centres unmarked) | 18.8%
COc1ccc(CC(=O)NNc2ncnc3c2cnn3-c2ccc(C)cc2)cc1OC | 10.5%
O=C(NC1CC2CCCC(C1)N2Cc1cccs1)N1CCOCC1 (centres unmarked) | -6.2%
COc1ccc(NC(=O)CS(=O)(=O)c2cn(CC(=O)N(C(C)C)C(C)C)c3ccccc23)c(OC)c1 | -19.3%
Cc1ccc(C(=O)Nc2cccc(C(F)(F)F)c2)cc1NC(=O)c1cnnc2ccccc12 | -5.9%
CCCNC(=O)C1(CC2CC(c3ccccc3)=NO2)CCN(C(=O)C2CCCC2)CC1 (centres unmarked) | -41.8%
O=C(Cn1c(C(=O)N2CCN(C3CCCC3)CC2)cc2sccc21)c1ccccc1 | -76.1%
O=C(Nc1ccc(S(=O)(=O)N2C[C@@H]3C[C@@H](C2)c2cccc(=O)n2C3)cc1)c1ccc(F)cc1 | -2.39%
Nc1c(C(=O)NC2CCCCC2)nsc1C(=O)OCC(=O)NC1CCCCC1 | 12.5%
Cc1ccc(CN2CCN(Cc3ccc(OCCO)cc3)CC2CCO)o1 (centres unmarked) | 1.29%
C#CCOCCOCCOCCNc1nc(N2CCN(C(=O)[C@H]([C@@H](C)CC)n3cc([C@@H](N)CO)nn3)CC2)nc(N2CCN(C(=O)[C@H](Cc3ccc(O)cc3)n3cc([C@@H](N)C(C)CC)nn3)CC2)n1.Cl (some centres unmarked) | 0.411%
CCn1ncc(CN2CCC(Oc3cc(C(=O)NC4CC4)ccc3OC)CC2)c1C | -21.5%
CC(C)(C)OC(=O)N1CCC(c2c(C(=O)O)cnn2-c2ccccc2)CC1 | 11%
Cc1nn(C)c(C(=O)NNC(=S)NCc2ccco2)c1Cl | 7.69%
Cn1cnnc1SCC(=O)c1ccc(O)c(O)c1 | 18.7%
CC(=O)c1cc(CN2CCC(C(=O)Nc3cccc(-c4cscn4)c3)CC2)cs1 | -30.5%

SMILES | hERG current change (%, negative = inhibition) at 10uM
O=c1c2[nH]c3ccccc3c2ncn1Cc1ccccn1 | -0.569%
Cc1ccc(S(=O)(=O)NC2CCCC2)cc1C(N)=O | 20.1%
CCCCN1C(=O)c2ccc(C(=O)Nc3c(N)n(CCCC)c(=O)n(C)c3=O)cc2C1=O | -51.9%
Cc1ccc(OP(=O)(NC(C)c2ccccc2)Oc2ccc(C)cc2)cc1 (centres unmarked) | 17.6%
Cc1c(C(=O)N2CCC3(CC2)CC(=O)c2ccccc2O3)cccc1[N+](=O)[O-] | -83.2%
CCn1c(/C=C/Nc2ccccc2)[n+](CC)c2ccc(C(=O)OCC(F)(F)F)cc21.[I-] | -81.6%
Cn1c2c(c(=O)n(C)c1=O)C(c1ccc(Br)cc1)Nc1ccccc1O2 (centres unmarked) | -19.4%
CC(Oc1ccc(Br)cc1)C(=O)Nc1nc(-c2ccccn2)cs1 (centres unmarked) | -5.7%
CCCCC1=CC2=CC(=O)C(C)(OC(=O)CC)C(=O)C2=CN1CCc1ccc(Br)cc1 (centres unmarked) | -58.9%
CC(=O)c1ccc(N(C(=O)Cn2nnc3ccccc32)C(C(=O)NCc2ccccc2)c2ccccn2)cc1 (centres unmarked) | -73.2%
Cc1cc(CNC(=O)c2ccc(C)c([N+](=O)[O-])c2)c2ccccc2n1 | 8.05%
O=C(Nc1ccccc1Cl)c1sccc1-c1ccccc1 | -2.39%
CC1(C)Oc2ccc3ccc(=O)oc3c2[C@@H](O)[C@H]1O | 15.5%
O=C(Cn1nnc(-c2ccccc2)n1)NNC(=O)c1cccc([N+](=O)[O-])c1 | 26.3%
CN1/C(=C/c2cccc[n+]2C)Sc2ccccc21.[I-] | -22.7%
COc1cccc(CN2CCN(CC(=O)Nc3ccccc3Cl)CC2)c1 | -72%
Cl.OC(COc1ccccc1)CN1CCC(Cc2ccccc2)CC1 (centres unmarked) | -79.3%
CC(=O)c1c(C)[nH]c(C(=O)OCc2nc3ccsc3c(=O)[nH]2)c1C | -13.6%
Cc1nn(CCc2nn[nH]n2)c2nc(-c3ccccc3)cc(C(F)(F)F)c12 | 19.3%
O=C(O)c1ccccc1C(=O)NCC(O)COc1ccc(Cl)cc1 (centres unmarked) | 2.34%
CC(=O)N1CCC2(CC1)CC(=O)c1cc(OCC(=O)NCc3ccc(C)cc3)ccc1O2 | -21.3%

SMILES | hERG current change (%, negative = inhibition) at 10uM
COc1ccc(CC(C)NCCC(c2ccccc2)c2ccccc2)cc1 (centres unmarked) | -71.5%
CCOCCn1c(CN2CCN(c3ccc(OC)cc3)CC2)nc2c1c(=O)n(C)c(=O)n2C | -41.2%
COC(=O)C1=C(C(=O)OC)N2C=CC=CC2(C)C(C(=O)OC)=C1C(=O)OC (centres unmarked) | -5.49%
CCOC(=O)c1c(CC(C)C)csc1NC(C)=O | -2.62%
CCOC(=O)C1CCN(C(=O)c2ccc3c(c2)S(=O)(=O)c2ccccc2C3=O)CC1 | -76.6%
COc1ccc(Cl)cc1NC(=O)CN(C)C(=O)c1ccc(OCc2ccccc2)c(OC)c1 | 6.49%
COc1cccc(NC(=O)C(c2ccccc2)N2CCN(CC(=O)N3CCOCC3)CC2)c1 (centres unmarked) | -36.8%
CCCCCc1cc(=O)oc2c(C(CCN3CCCC(C)C3)c3ccc(OC)cc3)c(OC)cc(OC)c12 (centres unmarked) | -27.8%
FC(F)(F)c1cccc(CNC2c3ccccc3-c3ccccc32)c1.O=C(O)C(=O)O | 20.4%
Cc1ccc(N(Cc2ccc(C(=O)NCCSc3ccccn3)cc2)S(C)(=O)=O)cc1C | -4.82%
O=C(Cn1c(C(=O)N2CCN(C3CCCCC3)CC2)cc2sccc21)c1ccccc1 | -70.7%
O=C(O)C12C3CCCC1C32c1ccccc1 (centres unmarked) | 21.7%
Cc1cccc(C(=O)NCC(=O)N2CC=C(c3ccccc3)CC2)c1 | -40.9%
c1ccc(CN2CCC(Nc3ncnc4sccc34)CC2)cc1 | -66.9%
CCOc1cc(N2CCOCC2)c(OCC)cc1NC(=O)COC(=O)c1cc(C)cc(C)c1 | -3.29%
COc1ccc(-c2nc(Cn3c(SCc4cccc(F)c4)nc4ccncc43)c(C)o2)cc1OC | -62.4%
CC(=O)c1ccc(N2CCN(S(=O)(=O)c3ccc4ccccc4c3)CC2)cc1 | 3.28%
Cc1ccc(C(=O)c2c3ccc(C(F)(F)F)cc3[n+]([O-])n2CCCC(N)=O)cc1 | -62.9%
CN1CCC(=O)N(CCSc2ccccc2)CC1 | -3.36%
Cc1c(NC(=O)COC(=O)/C=C/c2cccc(Br)c2)c(=O)n(-c2ccccc2)n1C | -15.8%
